Assay outcomes (PubChem)
NPSR antagonist: blocks cAMP signaling of the human neuropeptide S receptor; CHO-NPSR cells, cAMP TR-FRET, antagonist mode; Potency, µM (doses to about 38.3 µM), inactives show top-dose activity change, negative = inhibition, most hits filed as inhibitors; 220,000 tested, 1% active; also: nearly all actives have a fitted effect of over 50% in size
Target sequence (Q6W5P4 whole entry, looked up): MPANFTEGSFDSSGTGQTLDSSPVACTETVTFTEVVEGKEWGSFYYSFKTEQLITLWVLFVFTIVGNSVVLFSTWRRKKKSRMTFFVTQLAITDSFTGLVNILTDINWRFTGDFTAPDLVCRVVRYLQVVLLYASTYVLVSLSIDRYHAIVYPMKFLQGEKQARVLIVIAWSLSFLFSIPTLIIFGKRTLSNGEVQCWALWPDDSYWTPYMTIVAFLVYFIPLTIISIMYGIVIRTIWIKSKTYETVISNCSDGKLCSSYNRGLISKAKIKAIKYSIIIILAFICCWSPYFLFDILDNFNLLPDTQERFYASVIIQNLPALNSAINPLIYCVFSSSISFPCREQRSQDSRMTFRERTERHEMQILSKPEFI
Tau ThT inhib: blocks human tau fibril formation measured by thioflavin T; 270,000 tested, 2.1% active; recombinant tau K18 P301L, heparin-induced fibrillization, ThT fluorescence; P10636; Potency, µM (series often up to 57.4 µM), inactives show top-dose activity, negative = inhibition, usual class: inhibitors; also: nearly all actives have a fitted effect of over 55% in size
Target sequence (P10636 561-689 P618L limits assumed): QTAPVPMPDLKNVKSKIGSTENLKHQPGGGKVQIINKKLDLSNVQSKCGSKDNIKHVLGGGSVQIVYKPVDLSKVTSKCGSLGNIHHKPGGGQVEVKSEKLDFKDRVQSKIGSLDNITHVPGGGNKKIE
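Fibril formation assay: tau K18 P301L at 15 uM with trace Alexa 594 label, heparin inducer 20 uM, pH 7 sodium acetate buffer, 37 C for 6 hr; endpoint ThT signal.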
ALDH1A1 block: inhibitors of human aldehyde dehydrogenase 1A1; P00352; Purified ALDH1A1, NADH fluorescence, propionaldehyde substrate; Potency, µM (series often up to 75.3 µM), without a hit: at the top dose activity, negative = inhibition, actives largely listed as inhibitors; 220,000 tested, 7.3% active; AID 1030; active = well fitted inhibition curve with a large enough effect, not every such curve was filed as active; inconclusive = small, poorly fitted or top-dose-only effect, or another doubt; inactive = no such curve, though single readings can be large or run the other way;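 also: plate controls were no enzyme wells and a reference inhibitor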
Tau fluor cs: counter-screen for tau fibril formation inhibitors. tau K18 P301L (four-repeat tau fragment) Alexa594 fluorescence, heparin fibrillization. Potency, µM (doses to about 57.7 µM), inactives show at the top dose activity change, negative = decrease. 280,000 tested, 0.93% active. AID 1463; also: nearly all actives have a fitted effect of over 55% in size
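Human K18 P301L tau (15 uM unlabeled plus 0.24 uM Alexa 594-labeled, final) in 100 mM sodium acetate pH 7 was mixed with compound and 20 uM heparin and incubated 6 hr at 37 C.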
HPGD inh: inhibitors of human 15-hydroxyprostaglandin dehydrogenase (HPGD); purified HPGD, NADH fluorescence kinetic, PGE2 substrate; AID 894; P15428; 150,000 tested, 4.3% active; Potency, µM, without a hit: at the highest dose activity change, negative = inhibition, usual class: inhibitors; active = well fitted inhibition curve with a large enough effect, not every such curve was filed as active; inconclusive = small, poorly fitted or top-dose-only effect, or another doubt; inactive = no such curve, though single readings can be large or run the other way
Target sequence (P15428 whole entry, looked up): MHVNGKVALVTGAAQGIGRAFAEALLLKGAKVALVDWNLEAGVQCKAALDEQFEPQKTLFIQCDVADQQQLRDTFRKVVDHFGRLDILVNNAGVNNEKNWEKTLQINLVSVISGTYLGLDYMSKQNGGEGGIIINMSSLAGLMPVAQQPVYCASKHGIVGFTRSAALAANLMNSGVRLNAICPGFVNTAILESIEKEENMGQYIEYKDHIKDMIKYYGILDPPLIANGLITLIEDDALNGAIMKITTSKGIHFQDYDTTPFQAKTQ
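20 nM HPGD preincubated 15 min at room temperature with compound in 50 mM Tris-HCl pH 8, 0.01% Tween 20. Started with 1 mM NAD+ and 30 uM prostaglandin E2; NADH fluorescence (360/450 nm) read 5 times over 30-s intervals, last minus first.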
Tau FP inhib: inhibitors of human tau fibril formation; K18 P301L tau heparin fibrillization, Alexa594 FP, 6 h; Potency, µM (top dose mostly 57.7 µM), for the others: at the top dose activity, negative = inhibition, usual class: inhibitors; 280,000 tested, 0.39% active; also: nearly all actives have a fitted effect of over 55% in size
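K18 P301L tau (15 uM unlabeled/0.24 uM Alexa 594-labeled, final) + compound + heparin 20 uM final; 100 mM NaOAc pH 7; 6 hr 37 C; ThT 30 uM final added, 1 hr RT; FP ex 555/em 632 nm.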
An asterisk follows results filed as active; ? = inconclusive; · = no result shown; [ ] = another dose, or the depositor's remark. The list is not random: actives were taken first. Their share in the collection is about 9.5%. Unless noted, calls follow the shape of the dose curve; as a rule, active = well fitted curve in the direction sought with a large enough effect; inconclusive = small, poorly fitted or top-dose-only effect, or another doubt; inactive = no such curve, though single readings can be large; an effect the other way counts as inactive or inconclusive. Unless noted, % is scaled to controls: 0 for no effect and ±100 for the full control effect; potency is read from the fitted curve at half-maximal effect.

SMILES | NPSR antagonist | Tau ThT inhib | ALDH1A1 block | Tau fluor cs | HPGD inh | Tau FP inhib
Fc1ccc2[nH]c(-c3cccs3)cc2c1 | · | ? | · | 11.2µM*[quencher] | · | ?
CCOC(=O)C1C(=O)C=C(c2ccc(Br)cc2)CC1c1ccco1 (stereo not given) | -24.1%[46.1 µM] | ? | 15.8µM* | -10.4% | -13.9% | 2.8%
CC12CN3CC(c4ccccc4)(CN(C1)C3c1ccc(O)cc1)C2=O (stereo not given) | · | ? | · | 6.4% | · | 8.0%
CCCc1ccc(OCc2ccc(C(=O)N3CCN(c4ccccn4)CC3)o2)c(OC)c1 | -28.1%[46.1 µM] | ? | -12.3% | -20.1% | ? | -3.9%
CC(C)OC(=O)c1cc(-c2ccc(C=O)o2)ccc1Cl | -24.3% | -16.0% | 8.91µM* | -4.5% | -27.8% | 5.7%
CCOc1ccc(Nc2nc3c(c(=O)[nH]2)CCCC3)cc1 | -14.3%[46.1 µM] | -10.2% | 15.3% | -13.6% | -12.0% | ?
Brc1ccc2ncnc(Nc3ccc(N4CCOCC4)cc3)c2c1 | -5.7%[46.1 µM] | 8.91µM* | -9.0% | ? | -7.3% | 9.9%
COc1cc(N2CCCC2)c(OC)cc1/C=C(/C#N)c1cccc(F)c1 | ? | ? | ? | ? | -25.1% | 13.0%
O=C(NC(=S)Nc1ccc(S(=O)(=O)Nc2nccs2)cc1)c1ccc(F)cc1 | -2.2% | -8.3% | 17.8µM* | -12.6% | -23.4% | 7.5%
CCCCC/C=C\C\C=C/C=C/C=C/[C@@H](SCC(NC(=O)CCC(N)C(=O)O)C(=O)NCC(=O)O)[C@@H](O)CCCC(=O)O (stereo not given in full) | · | -7.6% | 0.0% | -0.5% | -5.5% | 4.5%
CCOc1cc(C=O)ccc1OCC(N)=O | -19.7% | -7.8% | 11.2µM* | -8.4% | · | -6.5%
C[N+](C)([O-])CCC=C1c2ccccc2CCc2ccccc21 | · | · | 7.2%[13.5 µM] | · | -1.4% | ·
COc1ccc2cc(C(C)CO)ccc2c1 (stereo not given) | · | -8.2% | -7.4% | -6.3% | -8.0% | -1.7%
O=C(Nc1ccc(S(=O)(=O)Nc2nccs2)cc1)c1ccc(S(=O)(=O)N2CCOCC2)cc1 | 17.4% | -6.0% | ? | -23.8% | 2.2% | -6.5%
COc1cc(/C=C(\C#N)c2ccccn2)ccc1OCc1ccc(Cl)cc1 | ? | ? | 141.1% | -28.7% | · | ?
Cc1ccc(C)c(N2CCN(C(=O)C3CCN(c4nc(-c5ccc(C(C)C)cc5)no4)CC3)CC2)c1 | · | ? | · | -3.2% | · | 9.4%
O=C(CSc1n[nH]c(-c2ccccc2)n1)Nc1ccc(N2CCOCC2)cc1 | -15.5% | ? | 22.4µM* | -16.8% | · | 7.9%
CN1CCn2c1nc(N1CCOCC1)nc2=O | -4.2%[46.1 µM] | 1.0% | -3.2% | 1.6% | -7.0% | 3.1%
O=C(CSc1nc2ccc(Cl)cc2[nH]1)c1ccc2c(c1)OCO2 | -24.2%[46.1 µM] | -16.6% | 17.8µM* | ? | -15.9% | ?
Cc1ccc(CNC(=O)c2cc(-c3ccc(C)cc3)nc3n[nH]c(-c4cccc([N+](=O)[O-])c4)c23)cc1 | · | 4.4% | · | -10.6% | · | 1.5%
Cc1ccccc1C(=O)NCC(=O)NNC(=S)NC(=O)c1ccccc1 | 7.8% | -5.6% | ? | -4.8% | -19.2% | 4.3%
Cc1cc2cc(CNC(=O)CC(C)C)ccc2n1C | -6.5%[46.1 µM] | 5.0% | 1.1% | 3.1% | 2.24µM* | 4.3%
COc1ccc(N2CCN(S(=O)(=O)c3ccc(C(=O)NCc4ccco4)cc3)CC2)cc1 | -0.7%[46.1 µM] | -11.1% | 7.94µM* | -20.3% | -5.3% | -2.9%
COC(=O)COc1ccc(S(=O)(=O)NCCC2=CCCCC2)cc1 | -13.6%[46.1 µM] | -20.2% | 22.4µM* | -11.6% | -1.1% | -1.6%
Cc1oc(-c2ccc(Cl)cc2)nc1CSc1nnc(C)n2c1cc1sccc12 | · | -17.8% | · | -14.3% | · | -8.0%
SMILES | NPSR antagonist | Tau ThT inhib | ALDH1A1 block | Tau fluor cs | HPGD inh | Tau FP inhib
CCOc1cc(C)cc2oc(=O)cc(-c3ccccc3)c12 | -23.3%[46.1 µM] | ? | 22.4µM* | -19.3% | -12.3% | -14.1%
CC1(C)Cc2ccccc2C(=C(C#N)C#N)N1 | 15.6% | -6.2% | -8.9% | -11.4% | -3.7% | -11.4%
O=C1NC(c2ccccc2)C(C(=O)c2cccs2)C(O)(C(F)(F)F)N1 (stereo not given) | -8.1%[46.1 µM] | -7.6% | ? | -1.9% | -1.3% | -5.7%
CCCCC(CC)C(=O)Nc1ccc(Nc2ccccc2)cc1 (stereo not given) | -52.2% | ? | ? | 10µM*[quencher] | -10.5% | 0.0%
COc1ccc(O)c(C(=O)c2cc(SCC(=O)O)c3nc4sc5c(c4c(=O)n3c2)CCCC5)c1 | -28.2% | 17.8µM* | · | -24.8% | · | -7.1%
O=C(Nc1ccccc1Cl)c1cc(S(=O)(=O)N2CCCC(C(=O)O)C2)ccc1F (stereo not given) | -8.8%[46.1 µM] | 4.1% | 22.4µM* | -1.9% | -23.4% | -0.2%
CC1CCCC(C)N1C(=O)CSc1nnc(CSc2ncccn2)n1C (stereo not given) | -8.1%[46.1 µM] | -3.9% | ? | 4.0% | -12.3% | 2.4%
C=CCOc1cccc(C2C(C(=O)c3ccco3)=C(O)C(=O)N2CCN2CCOCC2)c1 (stereo not given) | 12.0%[46.1 µM] | ? | 25.1µM* | -5.3% | -15.8% | -7.7%
O=C(O)c1cc(NC(=O)c2ccc(Cl)c([N+](=O)[O-])c2)cc(C(=O)O)c1 | 24.5% | -2.5% | ? | -0.7% | · | 1.7%
CCCCC[C@H](O)/C=C/C=C\C/C=C\C=C\[C@@H](O)CCCC(=O)O | · | -13.9% | 3.4% | -10.7% | -7.0% | -6.8%
O=C(OCC#CCSc1nnc(-c2ccccc2)o1)c1cccs1 | -12.7%[46.1 µM] | ? | 20µM* | -20.1% | 15.8µM* | 4.4%
Cc1ccc(NC(=O)C(=O)Nc2ccc(C)cn2)nc1 | -4.6% | ? | -5.2% | -7.3% | · | 2.8%
Cc1cccc(-c2noc(CN(C(=O)C(c3ccccc3)c3ccccc3)C(C)C)n2)c1 | ? | -13.9% | 6.0% | -18.3% | -18.3% | -3.8%
Cc1ccc(-c2csc(=S)n2CC(=O)OCC(=O)NCc2ccc(F)cc2)cc1 | -12.7%[46.1 µM] | -15.5% | 12.6µM* | -10.6% | 15.8µM* | 1.8%
CCN1C(=O)C(CC(=O)Nc2ccc(OC)cc2)N(CCc2ccccc2)C1=S (stereo not given) | -36.1% | -3.5% | 2µM* | ? | · | -13.9%
COc1cccc(C(=O)C2=NN(C(C)=O)CC2c2ccco2)c1 (stereo not given) | -3.3% | -5.3% | -2.1% | -5.3% | · | 7.0%
CC1(C)CC2CC(C)(CN2C(=O)c2ccc([N+](=O)[O-])cc2[N+](=O)[O-])C1 (stereo not given) | 13.9% | -4.3% | 7.0% | -4.0% | · | -2.6%
S=c1nc[nH]c2c1cnn2-c1ccccc1 | 49.5% | ? | 3.16µM* | -13.2% | · | -10.0%
CC(C)(C)c1ccc(C(=O)NCC(=O)OCC(=O)Nc2ccc3c(c2)OCCO3)cc1 | 11.6% | -19.6% | ? | -27.8% | -13.3% | 8.3%
